PubChem BioAssay (NCI)
“And” between values parts separate entries of the source, which are not always exact repeats. Equal values may be shown once. The panel holds about 79,000 compounds, 15% with a hit somewhere; the sample as a whole holds those more often. No stated cut-off is given here; in the data, active means growth inhibition above about 70%; inactive means the rest.

Experiments:
[1] = NCI Yeast Anticancer Drug Screen. Data for the rad50 strain (AID 155);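 further: 0% = growth of vehicle-only cultures of the same strain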; settings: S. cerevisiae rad50 strain growth inhibition; at 50.0 µM; hits give high values
Procedure, shortened: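 Relative growth inhibition (compound vs vehicle) was measured in yeast with a defined repair-gene alteration.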

[2] = NCI Yeast Anticancer Drug Screen. Data for the mec2-1 strain (AID 157); settings: S. cerevisiae mec2-1 strain, at 50.0 µM, hits give high values
Procedure, shortened: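 Mutant yeast (mec2-1) grown with compound; growth inhibition relative to vehicle control reported.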

[3] = NCI Yeast Anticancer Drug Screen. Data for the sgs1 mgt1 strain (AID 161);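 further: 0% = growth of cultures given vehicle only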; settings: S. cerevisiae sgs1 mgt1 strain, at 50.0 µM, hits give high values
Procedure, shortened: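 Percent growth inhibition was derived by comparing compound-exposed mutant yeast with vehicle-exposed cultures. The strain carries alterations in DNA damage repair.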

[4] = NCI Yeast Anticancer Drug Screen. Data for the cln2 rad14 strain (AID 165);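 further: 0% = growth equal to vehicle treated cultures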; settings: S. cerevisiae cln2 rad14 strain, at 50.0 µM, hits give high values
Procedure, shortened: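 Readout is yeast growth inhibition versus vehicle-treated controls, using a strain with cln2 and rad14 alterations exposed to compound.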

[5] = NCI Yeast Anticancer Drug Screen. Data for the bub3 strain (AID 167); settings: S. cerevisiae bub3 mutant strain, at 50.0 µM, hits give high values
Procedure, shortened: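 Screening used yeast with an engineered genetic alteration affecting cell cycle control. Compound-exposed cultures were compared with vehicle cultures, and reduced growth was taken as inhibition.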

[6] = NCI Yeast Anticancer Drug Screen. Data for the mlh1 rad18 strain (AID 175); settings: S. cerevisiae mlh1 rad18 strain growth inhibition; at 50.0 µM; hits give high values
Procedure, shortened: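 Genetically defined yeast (DNA repair-deficient) exposed to compounds; growth inhibition determined relative to vehicle.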

Measured: growth inhibition

CC(=O)Nc1ccc(-c2ccc(NC(C)=O)cc2)cc1
inactive: [1] -24.2% and -15.2% | [2] -41.9% and -24.6% | [3] -26.9% and -0.95% | [4] -182% and -42.9% | [5] -24.4% and -1.45% | [6] -10.1% and -21.2%

COC1C(OC(C)=O)CC(=O)OC(C)C/C=C/C=C\C(O)C(C)CC(CC=O)C1OC1OC(C)C(OC2CC(C)(O)C(OC(=O)CC(C)C)C(C)O2)C(N(C)C)C1O (stereo unspecified)
inactive: [1] -0.2% and -2.9% | [2] -10.4% and -25.7% | [3] -22.6% and -34% | [4] -4.95% and 4.75% | [5] -27.1% and -30.9% | [6] -2% and -6.85%

CC(CC(N)C(=O)O)C(=O)O (stereo unspecified)
inactive: [1] -0.4% and -5.1% | [2] -4.75% and -22.6% | [3] -1.95% and -49.1% | [4] 0.25% and -68.8% | [5] 0.9% and -26.1% | [6] -1.85% and -17.2%

CCOC(=O)C(CC(C(=O)OCC)C(=O)OCC)C(=O)OCC
inactive: [1] -21.1% and -11.8% | [2] -15.1% and -16.2% | [3] -6.3% and -20.6% | [4] 10.7% and -16.1% | [5] 10.8% and -12.5% | [6] -25.1% and -9.15%

O=C(O)c1cc2ccccc2c(=O)[nH]1
inactive: [1] -2.25% and 29.4% | [2] 4.55% and 10.8% | [3] -6.9% and 21.9% | [4] 0.8% and 12.2% | [5] 0.9% and 4.45% | [6] 2.4% and -6.55%

COC(=O)C1=COC(C)C2CN3CCc4c([nH]c5cc(OC)c(OC)cc45)C3CC12 (stereo unspecified)
inactive: [1] 14.2% and 5.35% and -4.65% | [2] -5.4% and -5.6% and -9.7% | [3] 5.6% and 12.8% and -5.45% | [4] 6.1% and 14.9% and 10.6% | [5] 26.4% and 18.1% and -20.4% | [6] 25.6% and -54.1% and -63.4%

C=C1C[C@]23C[C@@]1(O)CC[C@H]2[C@@]12C=C[C@H](O)[C@@](C)(C(=O)O1)[C@H]2[C@@H]3C(=O)O
inactive: [1] -20.4% and -0.7% | [2] -39.5% and -16.6% | [3] -31.1% and -1.3% | [4] 0.4% and 0.9% | [5] -51.8% and -18.1% | [6] -52.4% and -3%

CC(=O)c1c(O)c(C)c(O)c2c1OC1=CC(=O)C(C(C)=O)C(=O)C12C (stereo unspecified)
inactive: [1] 30.6% and 28.6% and -0.1% | [2] 21% and 17.2% and -20.2% | [3] 28.4% and 23.8% and -25.1% | [4] 37% and 23.2% and -19.4% | [5] 30.4% and 24.9% and 12.6% | [6] 23.9% and 31.6% and -25.6%

C=C1C(=O)OC2/C=C(/C)C3CC(O)C(C)(CC(OC(=O)/C(C)=C/C)C12)O3 (stereo unspecified)
inactive: [1] -9.75% and -7.75% | [2] -12.9% and -20.4% | [3] -6.85% and 0.45% | [4] 13.4% and 8.45% | [5] -5.25% and -26.3% | [6] -5.35% and 2.9%

O=c1c(I)c[nH]cc1I
inactive: [1] -12.1% and -3.2% | [2] -15.9% and 14.1% | [3] -24.1% and 4.45% | [4] 3.35% and 22.6% | [5] -9.4% and 15.7% | [6] 22.2% and 14.8%

Cc1ccc(C(C)CCCO)cc1 (stereo unspecified)
inactive: [1] -11.6% and 6.8% | [2] -15.4% and -21.8% | [3] -16.8% and -6.55% | [4] -6.55% and -2.3% | [5] -22.2% and -6.35% | [6] -23.9% and -25.9%

CC(C)(O)C(I)C[n+]1ccccc1 (stereo unspecified)
inactive: [1] 38.5% and -7.55% | [2] 41.6% and -2.95% | [3] 50.5% and -28.9% | [4] 4.9% and -6.9% | [5] 39.9% and 0.85% | [6] 46.9% and -7.3%

CC1OC(n2cnc3c(N)ncnc32)C(O)C1O (stereo unspecified)
inactive: [1] -3.75% and 14.4% | [2] 8.1% and -3.35% | [3] 2.5% and -12.4% | [4] -53.2% and 5.3% | [5] 0.85% and -1% | [6] -0.4% and -13.8%

CC12CCC(C1)C(C)(C)C2OC(=O)c1ccccc1C(=O)O (stereo unspecified)
inactive: [1] 11.5% and 22.9% | [2] 29.1% and -13.2% | [3] 20.4% and -25.9% | [4] 4.6% and -8.6% | [5] 13.8% and 1.3% | [6] 8.9% and 5.2%

COC(=O)C(C)NC(=O)c1c2nc3c(C(=O)NC(C)C(=O)OC)ccc(C)c3oc-2c(C)c(=O)c1N (stereo unspecified)
inactive: [1] 2.9% and 13.8% | [2] 14.7% and -7.2% | [3] 0.1% and -14.9% | [4] 22% and 15% | [5] 7.25% and -4.65% | [6] 29.1% and -4.85%

CCOC(=O)C(NC(C)=O)C(C)=O (stereo unspecified)
inactive: [1] 32.5% and 10.9% | [2] -7% and -5.65% | [3] 13.1% and 8.85% | [4] -4.15% and -11.7% | [5] 1.55% and -3.15% | [6] -5.85% and 11.9%

NC(Cn1ccc(=O)c(O)c1)C(=O)O (stereo unspecified)
inactive: [1] 9.8% and -0.85% | [2] 18.6% and 5.7% | [3] 7.35% and 21.9% | [4] 13.2% and 6.8% | [5] 10.7% and 11.4% | [6] -90.2% and 4.3%

O=C(O)CCC(=O)c1cccs1
inactive: [1] 12.8% and -5.4% | [2] 4.25% and 19.6% | [3] 2.2% and -4.45% | [4] -28.4% and -5.5% | [5] -5.1% and -25.4% | [6] -28.9% and -21.1%

Cc1ccc(S(=O)(=O)NN=C2C(C)(C)CC2(C)C)cc1
inactive: [1] -21.9% and 21.2% | [2] 1.15% and -11.8% | [3] 8.55% and 6.6% | [4] 13.9% and -23.5% | [5] 6.15% and -2.85% | [6] -24.8% and 3.65%

O=[N+]([O-])c1ccc2c(c1)C(=Nc1ccccc1)c1cccc([N+](=O)[O-])c1-2
inactive: [1] 6.55% and -21.9% | [2] 16.2% and -12.8% | [3] 15.6% and -6.05% | [4] -36.9% and -24.8% | [5] 8.8% and 8.9% | [6] 20.3% and -26.3%

CCCCCCCCCCSCC(CO)NC(=O)/C=C/c1c(C)[nH]c(=O)[nH]c1=O (stereo unspecified)
inactive: [1] 1.95% and 30.7% | [2] -13.7% and 15.2% | [3] 2.45% and 2% | [4] -27.2% and 14.8% | [5] -14.4% and -14% | [6] 9.55% and -47.1%
